Test results taken from PubChem BioAssay AID1946 (Johns Hopkins Ion Channel Center, 2009).
Screen size: about 2,400 compounds; about 180 (7.5%) were called active. What follows is part of a selection rich in actives, with near analogues and random picks from the rest. A number with no mark means an inactive call.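 Rule for the calls: active = readout below zero, meaning a drop past 3 SD under the dofetilide-free negative control mean; inactive = the rest.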

The compounds below were run against Potassium voltage-gated channel subfamily KQT member 2 (Rattus norvegicus) (UniProt O88943) (assay: KCNQ2 blockade in CHO cells – cell-based, FluxOR thallium flux, counter-screen for hERG block protector project, confirmation (AID 1946)). Conditions: FluxOR thallium flux fluorescence, at 10 µM, stronger effect = lower value, zero marks the 3-SD hit cutoff.
Potassium voltage-gated channel subfamily KQT member 2 (Rattus norvegicus), sequence (O88943 whole entry, looked up): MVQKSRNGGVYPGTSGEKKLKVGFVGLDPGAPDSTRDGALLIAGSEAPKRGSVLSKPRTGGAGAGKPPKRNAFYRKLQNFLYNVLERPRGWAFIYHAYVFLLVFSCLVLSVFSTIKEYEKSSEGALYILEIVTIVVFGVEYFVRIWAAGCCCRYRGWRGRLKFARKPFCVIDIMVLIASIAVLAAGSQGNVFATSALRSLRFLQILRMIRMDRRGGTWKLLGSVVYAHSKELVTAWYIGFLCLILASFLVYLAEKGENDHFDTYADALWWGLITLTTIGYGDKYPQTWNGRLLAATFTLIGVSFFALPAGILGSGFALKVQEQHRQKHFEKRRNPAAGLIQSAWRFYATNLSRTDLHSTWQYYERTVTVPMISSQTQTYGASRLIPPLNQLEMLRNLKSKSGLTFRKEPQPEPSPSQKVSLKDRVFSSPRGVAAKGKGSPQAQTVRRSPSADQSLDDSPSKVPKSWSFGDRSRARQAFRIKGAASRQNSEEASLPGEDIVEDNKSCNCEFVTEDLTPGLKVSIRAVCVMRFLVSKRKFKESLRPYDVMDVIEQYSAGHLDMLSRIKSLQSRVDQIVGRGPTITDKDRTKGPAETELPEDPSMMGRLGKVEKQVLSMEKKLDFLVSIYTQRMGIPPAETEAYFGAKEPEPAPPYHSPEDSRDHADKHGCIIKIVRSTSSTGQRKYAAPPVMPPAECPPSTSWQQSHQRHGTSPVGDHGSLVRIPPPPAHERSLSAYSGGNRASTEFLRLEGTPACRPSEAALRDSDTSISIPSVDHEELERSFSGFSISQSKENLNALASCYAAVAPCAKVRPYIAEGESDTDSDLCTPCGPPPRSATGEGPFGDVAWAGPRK

Structure (SMILES)	activity change vs negative control
CCc1ccc(C(C)NC(=O)c2ccc(F)cc2)cc1 (configuration not stated)	43.4%
Cc1cc(C)c2nc(NC(=O)CN3C(=O)NC4(CCCC4)C3=O)sc2c1	18.8%
O=C(NC(=S)Nc1ccccc1N1CCCCC1)c1cccs1	0% (active)
O=C(O)c1ccc(S(=O)(=O)/N=C2\C=C(Nc3ccccc3F)C(=O)c3ccccc32)cc1	31.7%
Cn1c(O)c(N=NC(=S)Nc2ccccc2F)c2cc(S(=O)(=O)N3CCOCC3)ccc21	4%
Cc1ccc(C2c3c(-c4ccccc4O)n[nH]c3C(=O)N2Cc2ccncc2)cc1 (configuration not stated)	10.7%
CCCCCC/C(C)=C1/SC(=S)NC1=O	94.1%
COc1ccccc1-n1cnc2sc(C)c(C)c2c1=O	11.8%
O=C(NC(=S)Nc1cc(C(F)(F)F)ccc1N1CCOCC1)c1ccco1	11.7%
CCOc1ccc(C(C)NC(=S)NC2CCCCC2)cc1 (configuration not stated)	40.9%
O=C(Nc1nnc(-c2ccccc2)o1)c1ccc(Cl)cc1	13.6%
CCOc1ccccc1NC(=S)NC(=O)c1ccco1	21.9%
Cc1[nH]n2c(=O)cc(C(C)(C)C)nc2c1-c1ccccc1	38.2%
CC(C)n1c(=S)[nH]c2scc(-c3cccs3)c2c1=O	119%
CC1CCCN(C(=O)COC(=O)c2cc(-c3cccs3)nn2-c2ccccc2)C1 (configuration not stated)	-2.5% (active)
CCN(Cc1ccccc1)C(=S)NC(=O)c1ccccc1Br	96.1%
C=CCSc1nc2sc3c(c2c(=O)n1CC)CCc1ccccc1-3	35%
c1ccc2c(c1)c1ccccc1n1c(-c3ccc4c(c3)OCO4)nnc21	11.9%
O=C(COc1ccccc1Cl)NC(=S)Nc1ccccc1N1CCCC1	6.2%
O=C(NC(=S)Nc1ccccc1)c1ccc(Br)o1	34.7%
CCn1c(=S)[nH]c2sc3c(c2c1=O)CCCCC3	126%
COc1cc(OC)cc(C(=O)O/N=C(\N)c2cccc(C)c2)c1	4.9%
CC(=O)OCC1O[C@@H](O[C@@H]2C[C@H]3C(C)(C)[C@H](OC(C)=O)CC[C@]3(C)[C@H]3CC[C@]45C[C@]4(CC[C@H]5[C@@H](C)C[C@@H](O)[C@H](O)C(C)(C)O)[C@@]32C)[C@H](O)[C@@H](O)[C@@H]1O (some centres not stated)	32.4%
O=c1cc(-c2c(F)c(F)c(F)c(F)c2F)oc2ccccc12	41.6%
CC(NC(=O)c1ccncc1)C(C)(C)C (configuration not stated)	32.4%

Structure (SMILES)	activity change vs negative control
CC1CC(C)CN(CCCNC(=O)Cc2c(C(=O)O)[nH]c3ccccc23)C1 (configuration not stated)	-0.3% (active)
COc1ccc(-n2c(=S)[nH]c3ccccc3c2=S)cc1	22.2%
O=C(CSc1nnc(NC(=O)c2ccc(S(=O)(=O)N3CCOCC3)cc2)s1)Nc1ccccc1C(F)(F)F	15.7%
Cc1ccc(C(=O)NC(=S)N(C)C2CCCCC2)cc1	27.3%
O=C(NC(=S)N1CCN(c2ccccc2)CC1)c1ccccc1	33.2%
C=CCn1c(N2CCCCCC2)nc2c1c(=O)n(C)c(=O)n2C	15.6%
CCCOc1ccc(C(=O)NNC(=S)NC(=O)c2cccs2)cc1	-12.7% (active)
Cc1ccc(C(=O)O)cc1-c1ccc(/C=C2\SC(=O)N(CC(=O)Nc3ccccc3)C2=O)o1	1.7%
Cc1ccc(/C=N/NC(=O)c2cc(-c3ccncc3)nc3ccccc23)o1	2.6%
COc1ccc(S(=O)(=O)Nc2cccc(-n3cnnn3)c2)cc1	11.8%
Cc1ccc(CNC(=O)C2=CCN(S(=O)(=O)c3ccc(C)cc3)CC2)cc1	6.4%
CC(=O)c1c(N)[nH]c(-c2ccccc2)nc1=S	22.9%
O=C(CSc1cn(CC(=O)N2CCCC2)c2ccccc12)NCC1CCCO1 (configuration not stated)	-4.5% (active)
COc1cc(OC)cc(C(=O)NNC(=O)C(=O)Nc2cc(OC)c(Cl)cc2OC)c1	71%
CC(NC(=O)c1ccc(Br)cc1)c1ccc2c(c1)CCCC2 (configuration not stated)	62.8%
S=c1[nH]cc(Cc2ccccc2)s1	25.1%
CC1c2nc3ccccc3n2C(CC(=O)NCCCN2CCOCC2)C(=O)N1Cc1ccccc1 (configuration not stated)	12%
Cc1nn(C)c(C(=O)NC(=S)Nc2ccccc2Br)c1Cl	41.3%
CCCCNC(=S)NNC(=O)c1ccc2c(c1)OCO2	-2.9% (active)
O=C(NC(=S)Nc1cccc(Cl)c1N1CCCCC1)c1cccs1	1.9%
CC12CCC(C(=O)NCc3ccc4c(c3)OCO4)(CC1=O)C2(C)C (configuration not stated)	9.1%
COc1ccc(N2CC(C(=O)OCC(=O)Nc3ccccc3C)CC2=O)cc1 (configuration not stated)	9%
Cc1cc(C)cc(-n2ncc3c2CCCC3NC(=O)c2csnn2)c1 (configuration not stated)	-0.8% (active)
Cc1ccc(NC(=S)NC(=O)c2ccc(-c3ccccc3)cc2)cc1	10.9%
COc1ccc(C(=O)NC(=S)N(Cc2ccccc2)Cc2ccccc2)cc1	51.4%

Structure (SMILES)	activity change vs negative control
Cc1ccc(C(=O)NC(C)c2ccc(C)c(C)c2)s1 (configuration not stated)	53.7%
CCOc1ccc(NC(=O)CS(=O)CC(=O)NC2CCCc3ccccc32)cc1 (configuration not stated)	8.3%
O=c1c2cc(Br)ccc2nc(-c2ccc([N+](=O)[O-])cc2)n1O	66.7%
Cc1ccc(-n2ncc3c2CCCC3NC(=O)c2csnn2)cc1C (configuration not stated)	-1.1% (active)
OC(CCN1CCOCC1)c1ccccc1 (configuration not stated)	-2.1% (active)
CC1CCN(C(=S)NC(=O)c2cccc([N+](=O)[O-])c2)CC1	37.1%
OC(CNCCc1ccc(C(F)(F)F)cc1)COc1cccc2ccccc12 (configuration not stated)	-18.2% (active)
CN1C(=O)/C(=N/OC(=O)c2ccccc2)c2ccccc21	8%
O=C(CCc1ccccc1)Nc1nccs1	4.5%
O=C(NC(=S)Nc1ccccc1F)c1ccc(Br)o1	81.1%
CC(C)c1ccc(NC(=O)C2CC3CCC2C3)cc1 (configuration not stated)	45.1%
CC(C)CNC(=S)NC(=O)c1ccc(Cl)cc1	10.6%
CCOC(=O)C1CCN(C(=O)COC(=O)c2nn(C)c(=O)c3ccccc23)CC1	8.5%
C=CCn1c(=S)[nH]c2sc3c(c2c1=O)CCCC3	60.7%
CCOC(=O)N/N=C/C=C/c1ccccc1[N+](=O)[O-]	28.8%
O=C(NN1C(=O)C2C(c3ccccc3)C=CC(c3ccccc3)C2C1=O)c1ccncc1 (configuration not stated)	-13% (active)
COc1ccc(-c2oc3ccccc3c(=O)c2OC(C)=O)cc1	38.6%
Cc1ccc(C(=O)NNC(=S)NC(=O)c2ccc(Cl)cc2)cc1	0.8%
CS(=O)(=O)N1CCC(C(=O)Nc2c(F)cccc2F)CC1	16.7%
S=c1nn[nH]n1C12CC3CC(CC(C3)C1)C2	36.2%
Cn1cnnc1SCC(=O)NCc1ccccc1	-1.1% (active)
COc1ccc(CS(=O)(=O)CC2(O)CCN(C(=O)c3cccc(C(F)(F)F)c3)CC2)cc1	-2.4% (active)
CC(=O)CSc1ncnc2sc3c(c12)CCC(C)C3 (configuration not stated)	111%
COc1cccc(CN(C)CC2CCCN(CCc3ccc(Cl)cc3)C2)c1OC (configuration not stated)	-3.8% (active)
Cc1nn(-c2ccccc2)c(Cl)c1/C=C1\SC(=S)NC1=O	81.9%

Structure (SMILES)	activity change vs negative control
CCc1cc2cc(C)cc(C)c2[nH]c1=S	29.9%
Cc1ccc(-c2nc3c(Cl)cc(Cl)cc3c(=O)n2O)cc1	164%
COc1ccc(CC(=O)Nc2ccc(-c3noc(-c4ccccc4OC)n3)cc2)cc1	7%
C=CCN(c1ccc(C(=O)NC(C)C)cc1)S(C)(=O)=O	-2.3% (active)
Cc1c(C(=O)NNC(=O)c2ccncc2)oc2ccc(Br)cc12	-1.5% (active)
Cc1ccc(-c2nc(N)s[n+]2-c2ccccc2)cc1	42.6%
Cn1ncc2c(NNC(=O)c3ccc(O)cc3)ncnc21	-3.1% (active)
CCOC(=O)C(C)Sc1nc2c(c(-c3cccs3)c1C#N)CCC2 (configuration not stated)	6.3%
CC(=O)c1ccc(N2CCN(C(=O)Cc3ccccc3)CC2)c(F)c1	-0.2% (active)
Cc1cccc(C(=O)NC(=S)NNC(=O)COc2c(C)cccc2C)c1	-13.3% (active)
C=CCn1c(=S)[nH]c2sc3c(c2c1=O)CCC3	64.2%
c1ccc(-c2ccnc3nc(N4CCN(c5ccccc5)CC4)nn23)cc1	-4.9% (active)
Cc1nc(NCCc2ccc(S(N)(=O)=O)cc2)c2c(C)c(C)sc2n1	15.2%
COc1ccccc1Cn1c(=S)[nH]c2ccc(Br)cc2c1=O	7.2%
CCC(=O)Nc1nnc(-c2ccccn2)o1	-0.7% (active)
Oc1c(Br)cc(Br)cc1C=Nc1ccc2[nH]ncc2c1	54.4%
O=C(N=Nc1c(O)[nH]c2ccc([N+](=O)[O-])cc12)c1cc(-c2ccccc2Cl)nc2ccccc12	3.8%
C=CCNC(=S)Nc1nc2c(cc1C(=O)OCC)CCCC2	15.6%
CC1CCc2sc(-c3n[nH]c(=S)o3)cc2C1 (configuration not stated)	35.3%
CCSc1nc2c(sc3ccccc32)c(=O)n1C(C)C	54.6%
CC(C)Cn1c(=S)[nH]c2cc(Cl)ccc21	21%
Cc1cccc(N2C(=O)C(O)=C(C(=O)c3cccs3)C2c2cccc(Oc3ccccc3)c2)n1 (configuration not stated)	11.3%
